In PubChem BioAssay (EPA / NIEHS):
Records with an inconclusive call do not appear. The source made the active and inactive calls. How the source made its calls, unless noted: active means hit-call score of the fitted dose curve at least 0.9, where 1 is the maximum; inactive means score below 0.9.

Legend:
[1] = ATG_NFI_CIS: Attagene CIS-FACTORIAL HepG2 Assay for human Nuclear Factor I (NFI) (AID 2282989); conditions: HepG2 cis-regulatory reporter, NFI response element transcription; actives raise or lower the signal
Procedure, shortened: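 Endogenous TF activity in HepG2 cells transiently transfected with cis-element-driven multiplexed reporter units, read 24 h after dosing. Reporter mRNA quantified by RT-PCR, 6-FAM labelling, HpaI digestion and capillary electrophoresis; bidirectional fit versus DMSO.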

[2] = molecular target: Myc proto-oncogene protein (Homo sapiens) (UniProt P01106); assay: ATG_Myc_CIS: Attagene CIS-FACTORIAL HepG2 Assay for human Myelocytomatosis (Myc) Proto-Oncogene Transcription Factor (AID 2282990); conditions: HepG2, Attagene cis-reporter transcription factor activity; actives raise or lower the signal
Myc proto-oncogene protein (Homo sapiens), sequence (P01106 whole entry, looked up): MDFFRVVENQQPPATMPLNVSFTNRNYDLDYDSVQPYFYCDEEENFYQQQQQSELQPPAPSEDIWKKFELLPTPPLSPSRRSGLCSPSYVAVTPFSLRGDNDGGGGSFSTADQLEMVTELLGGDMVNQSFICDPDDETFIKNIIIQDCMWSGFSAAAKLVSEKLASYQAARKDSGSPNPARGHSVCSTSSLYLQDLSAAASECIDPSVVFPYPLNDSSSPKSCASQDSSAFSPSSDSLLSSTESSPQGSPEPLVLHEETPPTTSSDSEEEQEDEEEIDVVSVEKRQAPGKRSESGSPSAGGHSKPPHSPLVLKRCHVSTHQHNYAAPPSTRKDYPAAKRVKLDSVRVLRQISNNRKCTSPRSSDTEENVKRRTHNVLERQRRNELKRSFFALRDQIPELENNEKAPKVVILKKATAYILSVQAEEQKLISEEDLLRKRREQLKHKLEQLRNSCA
Procedure, shortened: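 DMSO-normalised, bidirectionally fitted reporter mRNA signal. HepG2 cells transfected with cis reporter constructs, treated 24 h; transcripts detected by RT-PCR, 6-FAM primer extension and CE.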

[3] = ATG_NF_kB_CIS: Attagene CIS-FACTORIAL HepG2 Assay for human Nuclear Factor Kappa B (NF-kB) (AID 2282991); conditions: HepG2 Attagene cis-factorial NF-kB reporter mRNA; actives raise or lower the signal
Procedure, shortened: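 Multiplexed cis-reporter assay in transiently transfected HepG2. 24 h treatment; RNA isolated, RT-PCR, labelled fragments resolved by CE. DMSO baseline.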

[4] = ATG_NRF2_ARE_CIS: Attagene CIS-FACTORIAL HepG2 Assay for human Nuclear Factor Erythroid 2 Related Factor 2 (NFR2) response to Antioxidant Response Elements (ARE) (AID 2282992); conditions: HepG2 Attagene ARE/NRF2 reporter, transcription factor activity; actives raise or lower the signal;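 on AC50: reporter mRNA level measured by RT-PCR and capillary electrophoresis fluorescence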
Procedure, shortened: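 Readout: reporter mRNA quantified by RT-PCR plus FAM-labelled primer extension, HpaI digestion and capillary electrophoresis, 24 h after dosing transfected HepG2 cells. Gain or loss of signal is fitted bidirectionally against DMSO baseline.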

[5] = ATG_Oct_MLP_CIS: Attagene CIS-FACTORIAL HepG2 Assay for human Octamer-Binding Transcription Factor (Oct) (AID 2282993); conditions: HepG2 Attagene cis-factorial Oct reporter, mRNA; actives raise or lower the signal
Procedure, shortened: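 HepG2 cells transiently transfected with cis-element-driven reporter transcription units (endogenous TF activity); 24 h compound exposure. Reporter mRNA quantified by RT-PCR, 6-FAM labelling, HpaI digestion and capillary electrophoresis; bidirectional fit versus DMSO baseline.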

[6] = molecular target: Cellular tumor antigen p53 (Homo sapiens) (UniProt P04637); assay: ATG_p53_CIS: Attagene CIS-FACTORIAL HepG2 Assay for human p53 Transcription Factor (AID 2282994); conditions: HepG2 p53 cis-element reporter, Attagene mRNA; actives raise or lower the signal
Cellular tumor antigen p53 (Homo sapiens), sequence (P04637 whole entry, looked up): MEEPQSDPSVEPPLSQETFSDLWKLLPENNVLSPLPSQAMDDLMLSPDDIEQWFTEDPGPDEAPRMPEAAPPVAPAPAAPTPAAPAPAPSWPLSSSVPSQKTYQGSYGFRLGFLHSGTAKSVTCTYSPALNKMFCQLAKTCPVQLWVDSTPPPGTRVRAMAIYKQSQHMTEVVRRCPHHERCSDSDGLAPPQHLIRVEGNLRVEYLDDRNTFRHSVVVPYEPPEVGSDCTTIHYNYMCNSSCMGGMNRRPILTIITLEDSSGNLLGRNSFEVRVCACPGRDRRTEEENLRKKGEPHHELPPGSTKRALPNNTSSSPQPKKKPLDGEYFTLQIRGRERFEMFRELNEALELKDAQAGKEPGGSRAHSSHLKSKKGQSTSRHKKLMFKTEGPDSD
Procedure, shortened: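 Read-out: reporter mRNA by RT-PCR plus capillary electrophoresis with fluorescence detection. Human HepG2 liver cells carried transfected multi-reporter cis-element constructs, dosed 24 h. Gain or loss of signal fitted bidirectionally against DMSO control.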

[7] = molecular target: human Peroxisome Proliferator-activated Receptor delta (PPARd), PPARD (gene 5467) (UniProt Q03181); assay: ATG_PPARd_TRANS: Attagene TRANS-FACTORIAL HepG2 Assay for human Peroxisome Proliferator-activated Receptor delta (PPARd) (AID 2283002; active means hit-call score of the fitted dose curve at least 0.9, where 1 is the maximum)
human Peroxisome Proliferator-activated Receptor delta (PPARd), PPARD (gene 5467), sequence (Q03181 whole entry, looked up, the tested form may be a part): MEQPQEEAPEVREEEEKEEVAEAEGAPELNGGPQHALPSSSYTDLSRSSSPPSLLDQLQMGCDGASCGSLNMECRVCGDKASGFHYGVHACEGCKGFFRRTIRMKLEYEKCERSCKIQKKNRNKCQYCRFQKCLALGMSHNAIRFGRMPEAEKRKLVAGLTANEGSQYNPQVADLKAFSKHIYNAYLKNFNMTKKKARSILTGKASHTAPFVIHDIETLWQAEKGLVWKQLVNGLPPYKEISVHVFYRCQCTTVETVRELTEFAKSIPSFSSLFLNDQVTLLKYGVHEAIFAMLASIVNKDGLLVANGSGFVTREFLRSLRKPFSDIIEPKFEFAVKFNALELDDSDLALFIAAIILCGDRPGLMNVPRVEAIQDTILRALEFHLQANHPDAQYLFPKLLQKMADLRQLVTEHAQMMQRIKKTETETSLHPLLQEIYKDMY
Procedure, shortened: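 Measured quantity: GAL4-UAS reporter transcript induction in HepG2 after 24 h chemical dosing, with NR-Gal4 chimeras supplied by transient transfection. Detection by RT-PCR and capillary electrophoresis; upward fit against DMSO.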

[8] = molecular target: human Retinoic Acid Receptor beta (RARb), RARB (gene 5915) (UniProt P10826); assay: ATG_RARb_TRANS: Attagene TRANS-FACTORIAL HepG2 Assay for human Retinoic Acid Receptor beta (AID 2283004; active means hit-call score of the fitted dose curve at least 0.9, where 1 is the maximum)
human Retinoic Acid Receptor beta (RARb), RARB (gene 5915), sequence (P10826 whole entry, looked up, the tested form may be a part): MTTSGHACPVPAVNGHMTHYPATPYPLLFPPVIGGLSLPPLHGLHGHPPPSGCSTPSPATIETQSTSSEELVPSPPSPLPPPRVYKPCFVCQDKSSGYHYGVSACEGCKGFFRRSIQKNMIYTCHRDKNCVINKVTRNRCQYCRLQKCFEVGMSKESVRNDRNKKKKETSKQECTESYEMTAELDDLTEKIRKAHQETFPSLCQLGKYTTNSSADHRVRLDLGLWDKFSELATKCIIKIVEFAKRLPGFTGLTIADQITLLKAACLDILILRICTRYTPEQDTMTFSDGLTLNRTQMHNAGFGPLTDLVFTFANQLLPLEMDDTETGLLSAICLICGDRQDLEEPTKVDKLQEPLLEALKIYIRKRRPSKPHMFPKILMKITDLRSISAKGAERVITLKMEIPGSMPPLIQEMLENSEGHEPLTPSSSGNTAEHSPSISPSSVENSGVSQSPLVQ
Procedure, shortened: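 HepG2, transient MRTU transfection, NR–Gal4 chimera, 24 h treatment; RT-PCR plus CE fluorescence detection of reporter mRNA; gain of signal vs DMSO.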

[9] = molecular target: Retinoic acid receptor alpha (Homo sapiens) (UniProt P10276); assay: ATG_RARa_TRANS: Attagene TRANS-FACTORIAL HepG2 Assay for human Retinoic Acid Receptor alpha (RARa) (AID 2283005; active means hit-call score of the fitted dose curve at least 0.9, where 1 is the maximum)
Retinoic acid receptor alpha (Homo sapiens), sequence (P10276 whole entry, looked up, the tested form may be a part): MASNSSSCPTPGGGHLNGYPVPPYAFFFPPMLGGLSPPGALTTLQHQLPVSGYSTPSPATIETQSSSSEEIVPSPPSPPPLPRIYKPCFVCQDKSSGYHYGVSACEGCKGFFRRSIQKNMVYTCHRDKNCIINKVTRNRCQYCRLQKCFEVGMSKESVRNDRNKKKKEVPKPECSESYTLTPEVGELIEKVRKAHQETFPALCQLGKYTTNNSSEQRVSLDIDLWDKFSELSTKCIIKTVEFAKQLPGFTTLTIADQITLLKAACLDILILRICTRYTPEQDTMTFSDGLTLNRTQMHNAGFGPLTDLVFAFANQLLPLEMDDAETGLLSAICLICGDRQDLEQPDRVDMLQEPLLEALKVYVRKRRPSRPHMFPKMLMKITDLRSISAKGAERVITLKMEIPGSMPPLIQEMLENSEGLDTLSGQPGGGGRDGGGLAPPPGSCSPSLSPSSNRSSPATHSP
Procedure, shortened: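 HepG2 cells transiently transfected with multiple reporter units expressing chimeric RARα-GAL4 fusion, with GAL4-UAS-driven reporters. After 24 h compound exposure, reporter mRNA induction quantified by RT-PCR and capillary electrophoresis with fluorescent labeling; gain-of-signal fitted relative to DMSO control.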

[10] = molecular target: Peroxisome proliferator-activated receptor gamma (Homo sapiens) (UniProt P37231); assay: ATG_PPARg_TRANS: Attagene TRANS-FACTORIAL HepG2 Assay for human Peroxisome Proliferator-activated Receptor-gamma (PPARg) (AID 2283007; active means hit-call score of the fitted dose curve at least 0.9, where 1 is the maximum)
Peroxisome proliferator-activated receptor gamma (Homo sapiens), sequence (P37231 whole entry, looked up): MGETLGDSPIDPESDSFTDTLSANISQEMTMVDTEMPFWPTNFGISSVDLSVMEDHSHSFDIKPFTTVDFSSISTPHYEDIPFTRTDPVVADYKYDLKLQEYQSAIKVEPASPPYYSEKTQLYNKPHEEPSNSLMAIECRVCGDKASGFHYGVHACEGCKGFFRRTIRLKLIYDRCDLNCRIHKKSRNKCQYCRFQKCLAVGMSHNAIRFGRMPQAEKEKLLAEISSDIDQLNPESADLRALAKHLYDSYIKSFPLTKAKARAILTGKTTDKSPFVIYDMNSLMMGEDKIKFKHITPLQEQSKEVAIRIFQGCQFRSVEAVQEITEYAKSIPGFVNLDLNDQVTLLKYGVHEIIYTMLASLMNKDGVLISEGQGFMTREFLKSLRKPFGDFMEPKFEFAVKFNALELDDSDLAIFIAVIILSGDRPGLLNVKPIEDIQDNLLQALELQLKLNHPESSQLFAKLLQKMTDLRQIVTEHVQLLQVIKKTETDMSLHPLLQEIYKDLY
Procedure, shortened: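 Human hepatoma HepG2, transient MRTU transfection, 24 h treatment. mRNA reporter signal by RT-PCR plus capillary electrophoresis, fluorescence detection; fitted for increase over DMSO negative control.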

[11] = molecular target: Nuclear receptor subfamily 1 group I member 2 (Homo sapiens) (UniProt O75469); assay: ATG_PXR_TRANS: Attagene TRANS-FACTORIAL HepG2 Assay for human Pregnane X Receptor (PXR) (AID 2283008; active means hit-call score of the fitted dose curve at least 0.9, where 1 is the maximum)
Nuclear receptor subfamily 1 group I member 2 (Homo sapiens), sequence (O75469 whole entry, looked up, the tested form may be a part): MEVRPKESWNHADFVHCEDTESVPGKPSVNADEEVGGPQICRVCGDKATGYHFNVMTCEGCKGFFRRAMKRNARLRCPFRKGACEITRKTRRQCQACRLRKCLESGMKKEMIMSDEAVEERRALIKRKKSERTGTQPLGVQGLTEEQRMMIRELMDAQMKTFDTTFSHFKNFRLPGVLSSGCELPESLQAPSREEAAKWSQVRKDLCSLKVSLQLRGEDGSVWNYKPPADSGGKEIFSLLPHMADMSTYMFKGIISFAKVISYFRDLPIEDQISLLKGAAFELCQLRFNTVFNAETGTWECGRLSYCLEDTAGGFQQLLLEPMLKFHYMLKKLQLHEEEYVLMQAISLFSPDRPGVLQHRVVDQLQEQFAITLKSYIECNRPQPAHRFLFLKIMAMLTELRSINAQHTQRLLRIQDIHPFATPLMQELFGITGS
Procedure, shortened: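 Trans-factorial format: exogenous NR-Gal4 fusion activity, not endogenous factor, in transfected human HepG2 liver cells. After 24 h dosing, RNA isolated, reverse-transcribed, amplified and resolved by capillary electrophoresis; induction scored versus DMSO.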

[12] = molecular target: human Retinoic Acid Receptor gamma (RARg), RARG (gene 5916) (UniProt P13631); assay: ATG_RARg_TRANS: Attagene TRANS-FACTORIAL HepG2 Assay for human Retinoic Acid Receptor gamma (RARg) (AID 2283009; active means hit-call score of the fitted dose curve at least 0.9, where 1 is the maximum)
human Retinoic Acid Receptor gamma (RARg), RARG (gene 5916), sequence (P13631 whole entry, looked up, the tested form may be a part): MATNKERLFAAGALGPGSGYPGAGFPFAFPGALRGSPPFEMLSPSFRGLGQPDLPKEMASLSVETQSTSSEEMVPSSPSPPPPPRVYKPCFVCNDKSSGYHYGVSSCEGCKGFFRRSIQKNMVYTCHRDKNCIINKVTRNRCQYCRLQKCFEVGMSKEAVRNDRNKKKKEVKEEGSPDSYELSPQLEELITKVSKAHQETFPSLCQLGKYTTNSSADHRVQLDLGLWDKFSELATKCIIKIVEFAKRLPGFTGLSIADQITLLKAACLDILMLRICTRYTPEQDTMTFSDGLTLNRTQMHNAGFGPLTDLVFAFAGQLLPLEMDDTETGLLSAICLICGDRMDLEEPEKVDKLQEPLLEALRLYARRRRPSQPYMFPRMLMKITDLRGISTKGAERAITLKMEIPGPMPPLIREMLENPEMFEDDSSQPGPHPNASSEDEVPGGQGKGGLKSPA
Procedure, shortened: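 Gain-of-signal relative to DMSO is reported from fluorescent capillary electrophoresis of RT-PCR reporter products. These came from HepG2 cells expressing transfected RARg-GAL4 chimeras with UAS reporters, harvested 24 h after dosing.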

[13] = molecular target: human Peroxisome Proliferator-activated Receptor alpha (PPARa), PPARA (gene 5465) (UniProt Q07869); assay: ATG_PPARa_TRANS: Attagene TRANS-FACTORIAL HepG2 Assay for human Peroxisome Proliferator-activated Receptor alpha (PPARa) (AID 2283001; active means hit-call score of the fitted dose curve at least 0.9, where 1 is the maximum;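 on AC50: potency for gain of reporter signal over DMSO so agonist or activator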)
human Peroxisome Proliferator-activated Receptor alpha (PPARa), PPARA (gene 5465), sequence (Q07869 whole entry, looked up, the tested form may be a part): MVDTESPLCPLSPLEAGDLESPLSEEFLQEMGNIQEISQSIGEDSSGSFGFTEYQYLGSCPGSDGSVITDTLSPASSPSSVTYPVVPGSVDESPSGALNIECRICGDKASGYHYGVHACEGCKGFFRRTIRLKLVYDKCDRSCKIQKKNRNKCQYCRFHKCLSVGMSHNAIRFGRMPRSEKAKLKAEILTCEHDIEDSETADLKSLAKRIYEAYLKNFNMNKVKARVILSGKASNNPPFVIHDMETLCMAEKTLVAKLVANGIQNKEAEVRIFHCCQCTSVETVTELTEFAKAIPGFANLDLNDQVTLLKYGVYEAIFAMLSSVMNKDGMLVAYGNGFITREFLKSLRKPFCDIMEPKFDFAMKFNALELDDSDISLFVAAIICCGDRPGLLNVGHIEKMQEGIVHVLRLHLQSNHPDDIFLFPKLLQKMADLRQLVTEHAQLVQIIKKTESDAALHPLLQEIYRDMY
Procedure, shortened: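 Exposure: 24 h, transiently transfected HepG2 cells. Endpoint: GAL4-UAS reporter mRNA, RT-PCR with capillary electrophoresis fluorescence. Baseline: DMSO; increases fitted.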

[14] = molecular target: human RAR-related Orphan Receptor beta (RORb), RORB (gene 6096) (UniProt Q92753); assay: ATG_RORb_TRANS: Attagene TRANS-FACTORIAL HepG2 Assay for human RAR-related Orphan Receptor beta (RORb) (AID 2283010; active means hit-call score of the fitted dose curve at least 0.9, where 1 is the maximum)
human RAR-related Orphan Receptor beta (RORb), RORB (gene 6096), sequence (Q92753 whole entry, looked up, the tested form may be a part): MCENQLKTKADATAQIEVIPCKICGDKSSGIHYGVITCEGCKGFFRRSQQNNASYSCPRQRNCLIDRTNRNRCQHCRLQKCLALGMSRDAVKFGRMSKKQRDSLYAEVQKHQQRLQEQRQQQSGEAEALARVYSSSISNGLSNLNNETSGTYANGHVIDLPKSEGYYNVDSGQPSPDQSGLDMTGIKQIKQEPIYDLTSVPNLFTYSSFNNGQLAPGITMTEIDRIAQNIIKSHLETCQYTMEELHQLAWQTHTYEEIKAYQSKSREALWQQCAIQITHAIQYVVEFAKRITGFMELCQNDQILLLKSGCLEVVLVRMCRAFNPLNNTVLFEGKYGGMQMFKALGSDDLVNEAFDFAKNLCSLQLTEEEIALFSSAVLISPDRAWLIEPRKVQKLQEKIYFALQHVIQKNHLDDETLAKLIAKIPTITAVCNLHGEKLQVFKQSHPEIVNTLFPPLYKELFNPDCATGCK
Procedure, shortened: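 Multiplexed transcription-factor reporter assay: HepG2 cells transiently carrying NR-Gal4/GAL4-UAS constructs, 24 h treatment, mRNA quantified by RT-PCR plus capillary electrophoresis fluorescence; activity scored as induction over DMSO.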

Measured: AC50

C=CC(C)C#N (stereo not given)
inactive: [1] | [2] | [3] | [4] | [5] | [6] | [7] | [8] | [9] | [10] | [11] | [12]

CCOC(=O)CC(C)O (stereo not given)
inactive: [1] | [2] | [3] | [4] | [5] | [6] | [13] | [10] | [11] | [12]

C#CC(C)(O)CC(C)C (stereo not given)
inactive: [1] | [2] | [3] | [4] | [5] | [6] | [13] | [10] | [11] | [12] | [14]

CCOC(=O)CCc1ccccc1
inactive: [1] | [2] | [3] | [4] | [5] | [6] | [13] | [10] | [12]

CCOCCOCCOCC
inactive: [1] | [2] | [3] | [4] | [5] | [6] | [13] | [9] | [10]

OCc1cccc(Oc2ccccc2)c1
active: [10] 74.7 µM
inactive: [1] | [2] | [3] | [4] | [5] | [6] | [13] | [11]

N#Cc1cscn1
inactive: [1] | [2] | [3] | [4] | [5] | [6] | [13] | [11]

[Cl][Au]([Cl])[Cl]
active: [4] 0.156 µM
inactive: [1] | [2] | [3] | [5] | [6] | [7]

C=C(C#N)C(=O)OCC
inactive: [1] | [2] | [4] | [5] | [13] | [10] | [11] | [14]
active: [3] 100 µM | [6] 80 µM

CCN(CCC#N)c1ccc(N=Nc2ccc([N+](=O)[O-])cc2)cc1
active: [4] 64.7 µM
inactive: [1] | [2] | [3] | [5] | [6] | [13] | [10] | [11] | [14]

CCCN(CCC)S(=O)(=O)c1ccc(C(=O)O)cc1
active: [11] 18.7 µM
inactive: [1] | [2] | [3] | [4] | [5] | [6] | [13] | [10] | [14]

COC(=O)c1ccc(OC)cc1
inactive: [1] | [2] | [3] | [4] | [5] | [6] | [13] | [10] | [11]

Nc1ccc(Cl)c([N+](=O)[O-])c1
inactive: [1] | [2] | [3] | [4] | [5] | [6] | [13] | [10] | [11]

CC(C)C[C@H](NC(=O)OCC1c2ccccc2-c2ccccc21)C(=O)O
active: [4] 31.1 µM | [13] 40 µM | [10] 23.1 µM | [11] 12.5 µM
inactive: [1] | [2] | [3] | [5] | [6] | [14]

COc1ccccc1N=Nc1c(S(=O)(=O)O)cc2cc(S(=O)(=O)O)cc(NC(C)=O)c2c1O
inactive: [1] | [2] | [3] | [4] | [5] | [6] | [13] | [8] | [10] | [11] | [12]

CCCCCCCCCCCCCCN(CCO)CCO
inactive: [2] | [3] | [5] | [6] | [13] | [8] | [9] | [11] | [12]
active: [1] 17.2 µM | [4] 11.1 µM

CC1(C)COCN1
inactive: [1] | [2] | [3] | [4] | [5] | [6] | [13] | [8] | [9] | [11]

O=C(Nc1ccc([N+](=O)[O-])cc1)Nc1ccc([N+](=O)[O-])cc1 (tested in a mixture with another compound)
inactive: [1] | [2] | [3] | [4] | [5] | [6] | [13] | [10] | [11] | [12]

Cc1ccc(OC(=O)c2ccccc2O)cc1
active: [4] 51.2 µM
inactive: [1] | [2] | [3] | [5] | [6] | [13] | [10] | [11]

CC(=O)O[C@@H]1C[C@@H]2CC[C@@]1(C)C2(C)C
inactive: [1] | [2] | [3] | [4] | [5] | [6] | [13] | [9] | [11] | [12]

Cc1ccc(S(N)(=O)=O)cc1
inactive: [1] | [2] | [3] | [4] | [5] | [6] | [13] | [8] | [9] | [11] | [12]
